In PubChem BioAssay (NCI):
Compounds without any hit were thinned out: in the full panel of roughly 79,000, 15% have a hit. Unmarked numbers belong to inactive results. The source made the active and inactive calls. Rule as the data show it: active = growth inhibition above about 70%; inactive = the rest.

Assays:
[1] = NCI Yeast Anticancer Drug Screen. Data for the rad50 strain (AID 155);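 also: 0% = growth of vehicle-only cultures of the same strain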; settings: S. cerevisiae rad50 strain growth inhibition; at 50.0 µM; active compounds read high
Outline: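 Cells are treated with compound, grown, and their growth is then scored against vehicle-only cultures of the same repair-deficient yeast strain.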

[2] = NCI Yeast Anticancer Drug Screen. Data for the mec2-1 strain (AID 157); settings: S. cerevisiae mec2-1 strain, at 50.0 µM, active compounds read high
Outline: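 Growth inhibition is read against vehicle-treated controls after compound exposure of the mec2-1 yeast strain, which is defective in DNA damage repair or cell cycle control.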

[3] = NCI Yeast Anticancer Drug Screen. Data for the sgs1 mgt1 strain (AID 161);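 also: 0% = growth of cultures given vehicle only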; settings: S. cerevisiae sgs1 mgt1 strain, at 50.0 µM, active compounds read high
Outline: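 Yeast cells carrying a defined DNA-repair defect were exposed to test compounds. Growth inhibition was measured relative to vehicle-treated controls.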

[4] = NCI Yeast Anticancer Drug Screen. Data for the cln2 rad14 strain (AID 165);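 also: 0% = growth equal to vehicle treated cultures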; settings: S. cerevisiae cln2 rad14 strain, at 50.0 µM, active compounds read high
Outline: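 Growth inhibition, relative to vehicle-treated controls, is the read-out. The test organism is a yeast strain with defined genetic alterations, cln2 rad14.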

[5] = NCI Yeast Anticancer Drug Screen. Data for the bub3 strain (AID 167); settings: S. cerevisiae bub3 mutant strain, at 50.0 µM, active compounds read high
Outline: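 Part of a panel of yeast mutants defective in DNA damage repair or cell cycle regulation. Each strain is grown with compound, and inhibition is calculated relative to solvent-treated cultures.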

[6] = NCI Yeast Anticancer Drug Screen. Data for the mlh1 rad18 strain (AID 175); settings: S. cerevisiae mlh1 rad18 strain growth inhibition; at 50.0 µM; active compounds read high
Outline: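 Cells of a genetically altered yeast strain, deficient in DNA damage repair, were treated with compound. Their growth was then compared with that of vehicle-treated cultures to give inhibition.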

Structure (SMILES)	growth inhibition [1]	growth inhibition [2]	growth inhibition [3]	growth inhibition [4]	growth inhibition [5]	growth inhibition [6]
CC/C(C)=N\NC(N)=O	6.85%	6.7%	-29.7%	-16.1%	0.1%	6.9%
COc1ccc(C#CC(O)C(F)(F)F)cc1 (centres undefined)	-7.9%	-20.4%	-8.35%	-18.4%	-46%	-11.5%
CC(=O)OCCOCNC(=S)NN	-7.55%	7.8%	11.2%	-16.3%	-3.95%	-4.8%
Cc1nc2c(c(-c3ccc(Cl)cc3)n1)Cc1c(ccc3ccccc13)O2	-15.4%	-5.9%	-9.2%	-0.1%	-28.8%	-19%
CCOC(=O)C(CN1CCN(CC(NC=O)(C(=O)OCC)C(=O)OCC)CC1)(NC=O)C(=O)OCC	-17.1%	-28.3%	-11.9%	-0.5%	1.15%	-30.1%
COc1cc(C(=O)N=Nc2c(O)[nH]c3ccc(Br)cc23)cc(OC)c1OC	3.55%	-16.6%	-7.1%	-1.9%	2%	-3.1%
COc1cc(/C=C2\Cc3ccccc3C2=O)cc(OC)c1OC	-13%	-14.8%	-15.8%	18.3%	-14.1%	-13.1%
CCOc1ncc(C(O)c2ccc(C)cc2)c(OCC)n1 (centres undefined)	-1.05%	-11.1%	-3.75%	-52.6%	1.4%	-9.8%
CC(=O)c1cc2c(cc1C)C(C)CCC2(C)C (centres undefined)	-7%	-29.4%	-9.6%	-6.1%	1.9%	-22.5%
Clc1ccc(CCc2ccncn2)c(Cl)c1	17.5%	16.1%	5.7%	17.7%	14.7%	51.6%
C1COCCN1.C1COCCN1.N.N.[Cl-].[Pt+2]	-9.5%	-5.4%	-38.1%	-14.2%	-2.45%	-14.8%
O=S(=O)(Oc1cccc2ccccc12)c1ccc(Br)cc1	3.15%	-13.4%	10.2%	-9.75%	30.7%	-10.3%
O=C1C(c2ccccc2Cl)[C@H]2CC=C[C@H]2N1O (some centres undefined)	-26.1%	-39.2%	-8.4%	6.65%	-21.6%	-5.35%
O=C(O)C1C2CCC(O2)C1C(=O)Nc1cccc2cccnc12 (centres undefined)	15.3%	12.4%	-10.2%	-1.15%	22.5%	17.8%
O=C(NCc1ccccc1)C(O)c1ccccc1 (centres undefined)	25.2%	4.8%	-1.25%	0.6%	8.2%	12.7%
CSc1cc(C)c(OC(=O)Nc2cc(C)ccc2C)c(C)c1	-3.45%	0.8%	3%	1%	33.2%	9.75%
O=C1Cc2nc(CO)c(CO)c(CO)c2CO1	-43%	-34.6%	-72.7%	-2.85%	-37%	-47%
C#[N+]CCOP(=O)(OCC1OC(n2cc(C)c(=O)[nH]c2=O)CC1N=[N+]=[N-])O[C@H]1CC[C@@]2(C)C(=CC[C@H]3[C@@H]4CC[C@H](C(C)/C=C/C(CC)C(C)C)[C@@]4(C)CC[C@@H]32)C1 (some centres undefined)	-32.3%	-14.4%	-23.1%	-7.4%	7.5%	-19.1%
CC(CS(C)(=O)=O)S(=O)(=O)Cc1ccccc1 (centres undefined)	-2.4%	6.05%	3.2%	-28.8%	6.25%	-0.45%
COc1ccc(C(=O)Cc2nc3nnc(N)n3nc2CC(=O)c2ccc(OC)cc2)cc1	-9.35%	2.1%	-0.75%	-0.75%	16.4%	15.7%

Structure (SMILES)	growth inhibition [1]	growth inhibition [2]	growth inhibition [3]	growth inhibition [4]	growth inhibition [5]	growth inhibition [6]
CC(=S)N/C=C/c1c(C(=O)O)cc([N+](=O)[O-])cc1[N+](=O)[O-]	-16.9%	-27.7%	4.55%	-12.8%	-18.9%	4.7%
NC1=NC(=O)C(CC(=O)Nc2ccc(Cl)cc2Cl)S1 (centres undefined)	-12.4%	-17.6%	-15.2%	3.3%	-5.6%	-5.6%
N#CC(C#N)=C(C#N)Nc1ccc(F)cc1	1%	-10.4%	-16.6%	-6.5%	-13.4%	-0.4%
O=C1N(O)C2(C=CCCC2)/C(=N/O)C12CCCCC2 (centres undefined)	-8.5%	-2.3%	-0.9%	11.4%	11.4%	12.1%
COC(=O)C1CC(OC(C)=O)C2OC(C)(C)OC2C1OC(C)=O (centres undefined)	7.5%	1.55%	-3.15%	0.55%	8.55%	-3%
CCCCCCCCCCCCCC(=O)OC	27.6%	15.3%	16.5%	-9.3%	-1.4%	31.4%
CCCOC1(C)Oc2cc3c(cc2C(c2cc(OC)c(OC)c(OC)c2)C1C)OCO3 (centres undefined)	10.3%	2.7%	-4.4%	45.4%	18.6%	14.7%
CC(=O)C(C(C)=O)C(C(C)=O)C(C)=O.[Cu]	-26.8%	-11.3%	-21.1%	-10.4%	-18.4%	-22.1%
CSC(=S)/C(=C/Nc1ccccn1)c1ccccc1	39.5%	14.5%	-8.6%	15.2%	37.8%	14.9%
CCN(CC)C1=CC(=O)C(N(CC)CC)=CC1=O	1.25%	0.15%	-7%	-4.5%	13.1%	2.35%
CC(=O)/C(=C/c1ccco1)CC(=O)O	-15.1%	-22.1%	-12.9%	4.05%	-18.4%	-5%
CCOC(=O)c1c(N2CCCC2)ncn(Cc2ccccc2)c1=S	0.7%	12.4%	3.9%	-7.75%	8.3%	-5%
COC(OC)C1(c2ccccc2)NC(=O)N(Cc2ccccc2)C1=O (centres undefined)	3.1%	-10%	-1.3%	-49.5%	2.85%	-9.65%
CCN(CC)C(=S)N=N/C(C)=C1/C=CC=CN1O	1.4%	0.4%	14.6%	13.6%	16.2%	74% (active)
CCCC(=O)OC(CCC1CCCO1)CCC1CCCO1 (centres undefined)	0.3%	-14.9%	10.4%	23.9%	-6.35%	19.6%
CC(=O)OCC1OC(n2c(S)c(C#N)c(-c3ccccc3)c(C#N)c2=O)C(OC(C)=O)C(OC(C)=O)C1OC(C)=O (centres undefined)	22.1%	8.45%	-17.3%	-7.4%	-21.2%	-37.1%
CCOC(=O)COc1ccc(Cl)cc1C	11.7%	-4.7%	-2.4%	4.45%	6.8%	-17.2%
Cc1ccc(S(=O)(=O)Oc2ccc(-c3ccc([N+](=O)[O-])cc3)cc2)cc1	1.5%	19.2%	15.4%	-6.9%	-1.8%	7.05%
CCCCCCCCCCCCCCCC(=O)ON1C(=S)NC(C)(c2ccccc2)C1=S (centres undefined)	-0.65%	5.45%	9.15%	-4.05%	13.4%	-17.6%
